From PubChem BioAssay (NCATS) come the findings set out here.

The nature of experiment [1]: Viability qHTS for spleen associated tyrosine kinase inhibitor (SYKi) drug resistant MV4-11 cells (AID 1963824). Also: potency is read from the fitted curve at half-maximal effect; nearly all actives have a fitted effect of over 35% in size. Conditions: SYKi-resistant MV4-11 viability, CellTiter-Glo, 72 h; series mostly up to 45 µM. The method in brief:
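SYK inhibitor-resistant MV4-11 AML cells, 500 per well, added to predispensed compounds and incubated 72 hr at 37 C, 5% CO2. Viability measured by CellTiter-Glo luminescence after 10 min at room temperature.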

Experiment [2] can be described thus: Quantitative highthroughput screen to assess conditional lethalithy of NOMO1 cells grown in RPMI1640 with untreated serum (RPMI+s) (AID 1963876). Also: nearly all actives have a fitted effect of over 35% in size. Also: potency is read from the fitted curve at half-maximal effect.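 As to Viability: 100% = DMSO wells and 0% = empty wells without cells.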 As to conditions: NOMO1 AML cells in RPMI+serum, CellTiter-Glo viability, 48 h; series mostly up to 45.8 µM. The method in brief:
(§1)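 Each medium arm—HPLM with 10% dialyzed FBS, or RPMI1640 with 5 mM glucose and 10% untreated or dialyzed FBS—was screened against an 11-point, 3-fold compound titration for 48 h at 37 °C, with CellTiter-Glo luminescence as endpoint.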

The nature of experiment [3]: Quantitative highthroughput screen to assess conditional lethalithy of NOMO1 cells grown in Human Plasma-Like Medium with dialyzed fetal bovine serum (HPLM+ds) (AID 1963878). Also: potency is read from the fitted curve at half-maximal effect; nearly all actives have a fitted effect of over 35% in size. Conditions: NOMO1 AML cells in HPLM+ds, CellTiter-Glo viability, 48 h; series mostly up to 45.8 µM. The method in brief:
as §1

A short description of experiment [4]: Quantitative highthroughput screen to assess conditional lethalithy of SEM cells grown in RPMI1640 with dialyzed fetal bovine serum (RPMI+ds) (AID 1963884). Also: potency is read from the fitted curve at half-maximal effect; nearly all actives have a fitted effect of over 35% in size. As to conditions: SEM B-ALL cells, RPMI+dialyzed FBS, CellTiter-Glo viability, 48 h; series mostly up to 45.8 µM. The method in brief:
as §1

A short description of experiment [5]: Cellular viability qHTS for adrenocortical cancer (ACC) cell line SW-13 (AID 1963989). Also: nearly all actives have a fitted effect of over 65% in size. Also: potency is read from the fitted curve at half-maximal effect.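 As to activity (max response): cells grown in serum-free medium with ITS supplement; % is scaled to controls: 0 for no effect and ±100 for the full control effect.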 Conditions: SW-13 ACC cells viability, CellTiter-Glo, 48 h; activity (max response): stronger effect = lower value. The method in brief: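 Here, serum-free SW-13 cultures were dosed up to 46 uM. Following 48 h, ATP-dependent luminescence (CellTiter-Glo) reported viable cells, and logistic modeling produced IC50 values.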

Experiment [6] is described as follows: Quantitative highthroughput screen to assess conditional lethalithy of P12 Ichikawa cells grown in Human Plasma-Like Medium with dialyzed fetal bovine serum (HPLM+ds) (AID 1963879). Also: nearly all actives have a fitted effect of over 35% in size. Conditions: ATP luminescence, 48 h; Potency: viability; series mostly up to 45.8 µM. The method, boiled down: as §1
Experiment [7] in a line: Quantitative highthroughput screen to assess conditional lethalithy of P12 Ichikawa cells grown in RPMI1640 with untreated serum (RPMI+s) (AID 1963881). Conditions: ATP luminescence, 48 h; Potency: viability; series mostly up to 45.8 µM. The method in brief: as §1
Experiment [8] is described as follows: Cellular viability qHTS for adrenocortical cancer (ACC) cell line NCI-H295R (AID 1963990).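 Also: 0% = DMSO only wells and -100% = full killing with cytotoxic reference compound; nearly all actives have a fitted effect of over 60% in size.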 Conditions: CellTiter-Glo ATP luminescence, 48 h; series mostly up to 46.1 µM. The method, boiled down:
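Viability of NCI-H295R after 48 h of treatment (final up to 46 uM) measured through cellular ATP luminescence.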

Experiment [9] can be described thus: Quantitative highthroughput screen to assess conditional lethalithy of SEM cells grown in Human Plasma-Like Medium with dialyzed fetal bovine serum (HPLM+ds) (AID 1963882). Conditions: SEM B-ALL cells in HPLM+ds, CellTiter-Glo viability, 48 h; series mostly up to 45.8 µM. The method, boiled down:
as §1

Experiment [10] in a line: Quantitative highthroughput screen to assess conditional lethalithy of SEM cells grown in RPMI1640 with unreated serum (RPMI+s) (AID 1963883). Conditions: SEM B-ALL cells, CellTiter-Glo viability, 48 h; series mostly up to 45.8 µM. The method in brief:
as §1

“And” between values parts separate entries of the source, which are not always exact repeats. Equal values may be shown once. Results filed as inconclusive are left out. A number with no mark means an inactive call. The source made the active and inactive calls. Calls follow the shape of the dose curve; as a rule, active = well fitted curve in the direction sought with a large enough effect; inconclusive = small, poorly fitted or top-dose-only effect, or another doubt; inactive = no such curve, though single readings can be large; an effect the other way counts as inactive or inconclusive.

As for `CCCS(=O)c1ccc2nc(NC(=O)OC)[nH]c2c1` (configuration not stated), the Potency in experiment [1] was 23.7 µM (active) and 23.5 µM (active); in experiment [2], 20.9 µM (active); in [3], 20.9 µM (active); in experiment [4], 9.35 µM (active); in [5], 25.1 µM (active).
With `Nc1ccn([C@@H]2O[C@H](CO)[C@@H](O)C2O)c(=O)n1` (some centres not stated), the Potency is 1.86 µM (active) in experiment [1] and 1.18 µM (active) in [3]. Also, the Potency result in experiment [2], in experiment [6], in experiment [7] and in experiment [8] was “inactive” in each case.
Take `Cc1cc(Nc2nc(N[C@@H](C)c3ncc(F)cn3)ncc2Cl)n[nH]1`: the Potency in experiment [1] is 1.05 µM (active); in experiment [2] it was 7.43 µM (active); in experiment [9], 5.26 µM (active); in experiment [10] it was 1.05 µM (active); in experiment [4], 2.64 µM (active). Also, the activity (max response) in experiment [5] was -20.7%.
